# Sampled rows, rich in hits. Any-hit rate of the full collection: about 22%.
# CYP2C19 inhib: human CYP2C19 inhibition; P33261; CYP2C19 Supersomes, luciferin-H EGE luminescence, 30 min; inhibition, % at 5 µM; actives 21% (n = 96,000);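 active means CYP2C19 inhibition above a set limit at 5 µM in the primary screen, cut at about 50% in these data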;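 further: plate controls were negative control wells for no effect and 2.5 mM tranylcypromine positive control for full effect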
# Target sequence (P33261 whole entry, looked up): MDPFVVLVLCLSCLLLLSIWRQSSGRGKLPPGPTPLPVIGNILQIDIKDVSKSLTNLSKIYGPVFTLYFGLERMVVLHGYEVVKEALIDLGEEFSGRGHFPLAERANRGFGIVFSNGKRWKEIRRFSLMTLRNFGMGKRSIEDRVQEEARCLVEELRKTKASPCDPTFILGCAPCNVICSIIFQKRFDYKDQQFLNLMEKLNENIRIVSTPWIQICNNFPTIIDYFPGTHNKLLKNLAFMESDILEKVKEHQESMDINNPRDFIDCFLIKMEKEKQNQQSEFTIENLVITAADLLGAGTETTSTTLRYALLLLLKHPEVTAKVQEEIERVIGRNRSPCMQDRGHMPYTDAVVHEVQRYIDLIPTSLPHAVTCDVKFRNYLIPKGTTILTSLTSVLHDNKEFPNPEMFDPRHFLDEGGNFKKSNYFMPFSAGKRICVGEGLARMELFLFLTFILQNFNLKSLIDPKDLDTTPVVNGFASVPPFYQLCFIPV
# CYP2C9 inh: blocks human cytochrome P450 2C9. AID 777. CYP2C9 Supersomes, luciferin-H conversion, luminescence. actives 20% (n = 96,000). inhibition, % at 5 µM. P11712;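 active means blocking of liver enzyme CYP2C9 beyond about 50% at 5 µM, limit read from the data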
# CYP2C19 activ: increases human CYP2C19 enzyme activity. P33261. recombinant CYP2C19, luciferin-H EGE luminescence; active compounds read high; 0 = fully inhibited enzyme, 1 = untreated enzyme. activation factor at 5 µM. 96,000 tested, under 10 active;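 active means activation factor of at least 2 at 5 µM in the primary screen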;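 further: 0 = wells with 2.5 mM tranylcypromine and 1 = vehicle-only wells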
# Measles CPE: protection of cells from measles virus. Measles virus-infected cells, CPE protection, absorbance. protection (pct of control), % at 4 µM. actives 1.5% (n = 140,000). AID 841; in the data active means protection mostly above about 24%, no sharp cut-off; inactive means mostly below about 26%
# CYP2C9 act: increases human cytochrome P450 2C9 activity; P11712; recombinant CYP2C9, luciferin-H conversion, luminescence; active compounds read high; factor 1 = untreated enzyme, 0 = blocked; activation factor at 5 µM; actives 1.4% (n = 96,000); AID 1024;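 active means activation factor of 2 or more for CYP2C9 at a 5 µM dose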;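 further: 0 = sulfaphenazole-blocked wells and 1 = vehicle-only wells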
# Active calls of the source: *; nt = no result shown.
SMILES,CYP2C19 inhib,CYP2C9 inh,CYP2C19 activ,Measles CPE,CYP2C9 act
CCOc1ccc(CN(C(=O)c2oc3ccccc3c2C)C2CCS(=O)(=O)C2)cc1 (stereo not drawn),37,34,0.6,5,0.7
Cc1ccc(Cn2ccc(NC(=O)c3nn(C)cc3Cl)n2)cc1,49,-5,0.5,12,1
CNc1c(N)n(Cc2ccccc2)c(=O)[nH]c1=O,28,-3,0.7,3,1
Cc1cccc(NC(=O)NNC(=O)c2cc(-c3ccccc3Cl)nc3ccccc23)c1,38,62*,0.6,5,0.4
Clc1ccc(Br)cc1-c1nc(-c2ccncc2)no1,89*,50*,0.1,12,0.5
CCOC1OC(=O)C(Cl)=C1Nc1ccc(C)cc1C (stereo not drawn),nt,nt,nt,10,nt
CCOC(=O)c1cnn(-c2ccccc2)c1NC(=O)CSc1nnc(-c2cccs2)n1CC,8,-8,0.9,15,1.1
Cc1coc2c1c(C)cc1oc(=O)c(Cc3ccccc3)c(C)c12,53*,10,0.5,10,0.9
CC(NC(=O)NC1CCCCC1)c1ccccc1 (stereo not drawn),nt,nt,nt,3,nt
COc1ccc(C)cc1S(=O)(=O)N(CC(=O)Nc1cccc([N+](=O)[O-])c1)c1cc(C)cc(C)c1,-2,93*,1,10,0.1
O=C(CN1C(=O)c2ccccc2S1(=O)=O)N1CCc2ccccc2C1,55*,13,0.5,6,0.9
CCCC(=N)C1=C(O)CC(CC(C)SCC)CC1=O (stereo not drawn),82*,66*,0.2,7,0.3
COc1ccc(-c2nc(C#N)c(N3CCOCC3)o2)cc1OC,21,-12,0.8,29,1.1
COc1ccc(N2CCN(c3oc(COc4ccccc4Cl)nc3C#N)CC2)cc1,38,56*,0.6,1,0.4
CCOC(=O)C1=C(C)NC2=C(C(=O)CCC2)C1c1ccsc1 (stereo not drawn),53*,39,0.5,5,0.6
Cc1ccc(CNc2ccc(CNc3ncn[nH]3)cc2)cc1,77*,63*,0.2,10,0.4
O=C(C1CC1)N1CCN(C(c2ccccc2)c2ccccc2)CC1,93*,69*,0.1,15,0.3
Cc1cc(C)nc(-n2nc(C)c3c(=O)[nH]c(C(F)(F)F)nc32)n1,9,4,0.9,11,1
Cc1ccc(C)c(CSc2nnc([C@@H](N)C(C)C)o2)c1,100*,-71,0,17,1.7
CCCNC(=O)c1cc(-c2ccc(OC)cc2)on1,16,17,0.8,24,0.8
CC(C)(C)C(=O)[C@@H]1[C@@H]2C(=O)N(c3ccc4c(c3)OCCO4)C(=O)[C@@H]2C2c3ccccc3C=CN21 (stereo partly drawn),57*,57*,0.4,4,0.4
O=C1c2ccccc2C(=O)N1Cc1nc(-c2ccncc2)no1,92*,84*,0.1,6,0.2
CCCc1cc(C(=O)Nc2ccccc2SC)no1,20,-304,0.8,3,4*
Cc1nn(C)c(C(=O)NNC(=S)Nc2ccc(F)cc2)c1[N+](=O)[O-],8,52*,0.9,5,0.5
COCCn1c(-c2ccc(Cl)cc2)cnc1SCC(=O)NCc1cccs1,92*,86*,0.1,4,0.1
SMILES,CYP2C19 inhib,CYP2C9 inh,CYP2C19 activ,Measles CPE,CYP2C9 act
COc1ccc(Cl)cc1N(CC(=O)Nc1cccc(SC)c1)S(C)(=O)=O,91*,72*,0.1,4,0.3
Cc1cc(C)c(NC(=O)COC(=O)CSc2ccc(Br)cc2C)c(C)c1,nt,nt,nt,17,nt
O=C(Nc1ccc(N2CCCCC2)cc1)c1cccnc1Cl,16,-2,0.8,9,1
COCCOC(=O)C1=C(C)NC2=C(C(=O)CC(c3cccs3)C2)C1c1ccsc1 (stereo not drawn),58*,60*,0.4,5,0.4
Fc1cccc2sc(N3CCOCC3)nc12,nt,nt,nt,4,nt
CCOC(=O)Cn1c(=O)oc2cc(S(=O)(=O)Nc3cc(OCC)ccc3OCC)ccc21,73*,74*,0.3,12,0.3
O=C(COC(=O)/C=C/c1ccc2c(c1)OCO2)NC1CC1,nt,nt,nt,26*,nt
COc1ccc(S(=O)(=O)N2CCC(C(=O)Nc3ccccc3C)CC2)c2cccnc12,63*,32,0.4,29,0.7
Cc1ccccc1CNC(=O)Nc1cccs1,72*,45,0.3,30,0.5
O=[N+]([O-])c1cccc(/C=N/Nc2nc(NCc3ccccc3)nc(N3CCOCC3)n2)c1,nt,nt,nt,8,nt
Cc1cccc(NC(=O)/C(=C\c2cccs2)NC(=O)c2ccccc2)c1,2,12,1,5,0.9
COc1nc(NCc2cccnc2)nc(OC)n1,17,5,0.8,18,0.9
COc1ccc(Br)c(C(=O)Nn2c(C)nc3ccccc3c2=O)c1,-11,54*,1.1,4,0.5
CCCNC(=O)C(=O)Nc1ccc(N(C)C)cc1,nt,nt,nt,7,nt
O=C(CCn1c(=O)c2sccc2n(CC(=O)OCc2ccccc2)c1=O)NCc1ccco1,30,58*,0.7,5,0.4
CC(NC(=O)c1cccnc1)C(c1cccs1)N1CCOCC1 (stereo not drawn),nt,nt,nt,7,nt
O=C(NCCCN1CCN(c2ccc(F)cc2)CC1)c1cccc(N2CCCC2=O)c1,80*,28,0.2,6,0.7
Cc1ccc(NC(=O)c2cc(S(=O)(=O)NCCc3ccccc3)ccc2F)cc1Cl,nt,nt,nt,7,nt
Cn1nnnc1SCCNCc1ccccc1OCc1ccc(Cl)cc1,nt,nt,nt,1,nt
CCn1c(SCC(=O)NCC(=O)Nc2ccc(F)cc2)nnc1-c1cccs1,31,93*,0.7,11,0.1
COC(=O)c1ccccc1NC(=O)N1CCN(C/C=C/c2ccccc2)CC1,24,47,0.8,16,0.5
Cc1ccc2oc(=O)c3cc(C(=O)NCCN4CCc5ccccc5C4)sc3c2c1,nt,nt,nt,15,nt
COc1cc([N+](=O)[O-])c2ncsc2c1,nt,nt,nt,17*,nt
CCC(=O)NCCc1c[nH]c2ccccc12,12,-8,0.9,31,1.1
CC1CC(C)CN(C(=S)Nc2ccc3nc4n(c(=O)c3c2)CCCCC4)C1 (stereo not drawn),nt,nt,nt,7,nt
O=C(Nc1ccc(OC(=O)c2cccnc2)cc1)c1cccnc1,12,6,0.9,8,0.9

# Bioassay records from PubChem BioAssay.
